# Laboratory results published in the OligoGym collection.
# Molecular target: ZFAND2A
# Test: pooled miR-30 sensor sort-seq; sequence = guide strand
# Conditions: shRNA
# Also: reference of the scale not given here.
row,Sequence,sensor-assay potency score (higher = more potent)
1,TACTGGAAGAAAATCTAGCTGC,0.313
2,TACCATCTGCAGCATCTCTTTC,-0.989
3,TTGGGCACATACCATCTGCAGC,-1.16
4,TCTCTTTCTTCTTGCAGCCCTC,-1.15
5,TACTGGGACGAGCACATCCTTC,-1.34
6,TTACAGAGTGGGCATACTGGGA,-0.899
7,TTCTCTTTCTTCTTCCCAGGGT,0.483
8,TTTTACTGGAAGAAAATCTAGC,-0.26
9,AGTCTTTTCTGAACAATGCTTC,-1.25
10,TTTCTGAACAATGCTTCCCCAA,-0.747
11,TTCTGAACAATGCTTCCCCAAA,-1.18

# Molecular target: ZFAND6
# Test: as above
# Conditions: shRNA
row,Sequence,sensor-assay potency score (higher = more potent)
1,TACTACTATTCTGTCTTTGAAG,-0.924
2,AAGATGTAGAGTCTAATGCTGA,-0.785
3,TTTCTCAGCAGCATCGGCTTTG,-0.787
4,TAGAGTCTAATGCTGACTGGGC,-0.0965
5,TTATTCTACCATTACTACTATT,-1.18
6,TCTACCATTACTACTATTCTGT,0.0585
7,TTCCTGCACATGAAACAGCGAT,-1.19
8,TTTTCACCAACAACTACTGGAT,-0.128
9,TTCCATAAAATCCACAGCCAGT,-1.07
10,TTGTGTACATCTGAGTAACGGT,-0.562
11,TAGATGAAGATGTAGAGTCTAA,-0.473
12,TAGCATACTGAACACATGCCAT,-0.592

# Molecular target: ZFHX4
# Test: as above
# Conditions: shRNA
row,Sequence,sensor-assay potency score (higher = more potent)
1,ATCGCTAACACAACCATCGAAT,-0.685
2,TTTGTTGCTGAGGACGTCCTGA,-0.337
3,TTCTTCTGTACCTTCTGCCTGT,0.382
4,TAACATTTCACATTCTTGCATG,-0.369
5,TTGCTCTCTGACATCTTGCTAG,-0.546
6,TAGAGCTACTATCACTTCCTAC,-0.103
7,TTGAAGTTCAGCTTCACTCAGT,0.0714
8,TTTATTTCTCTGTCGTTCCTTA,0.274
9,TTGATCTTGCAGTGTGTCGGGG,0.234
10,TTTGTCATCGCAGACCTCCGTG,-0.26
11,TTTGTTACCAATACTATCGGTG,-0.044
12,TTGCTTGTTCGAATGTACCGTT,0.0955

# Molecular target: ZFP62
# Test: as above
# Conditions: shRNA
row,Sequence,sensor-assay potency score (higher = more potent)
1,TATGTAATTTCTTAACAGCATT,-1.56
2,TAATTTCTTAACAGCATTGGTT,-0.651
3,TTTATGTTGAACAAGGCGGGAA,0.133
